# Screening results as filed in PubChem BioAssay.
# Lassa entry: Lassa virus entry inhibition. 18,000 tested, 4.1% active. Potency, µM (highest dose often 49.2 µM), most hits filed as inhibitors. Lassa virus pseudotyped entry inhibition, cell-based qHTS. AID 720533
# Marburg entry: inhibitors of Marburg virus binding or entry into cells | Marburg virus pseudotype entry/binding inhibition, cell-based | Potency, µM (top dose mostly 49.2 µM), actives largely listed as inhibitors | 18,000 tested, 6.5% active
# A number is an active result; - = inactive; ? = inconclusive; . = no result given; ! = not active in a repeat; [ ] = dose if it differs, or a comment. A selection: hits, their analogues and other compounds. The true share with any hit is near 8.6%. Calls come from the whole dose curve; tested in HEK293 cells.
SMILES,Lassa entry,Marburg entry
COc1cc([C@@H]2c3cc4c(cc3C(O[C@@H]3O[C@@H]5COC(c6cccs6)O[C@H]5[C@H](O)[C@H]3O)C3COC(=O)[C@@H]32)OCO4)cc(OC)c1O (some centres undefined),4µM,?
NC12CC3CC(CC(C3)C1)C2,-,32µM!
CCOC(=O)NN=C1C[C@@H](O)[C@@H](O)[C@@H]2[C@H]3C(=O)N(Cc4ccc5c(c4)OCO5)C(=O)[C@@H]3CC[C@@H]12,-[8.59 µM],-[8.59 µM]
Cc1cc(=O)oc2cc(NC(=O)[C@H](CCCCN)NC(=O)[C@H](CC3CCCCC3)NC(=O)OCC3c4ccccc4-c4ccccc43)ccc12,?,10µM
CC(CCN1CCc2nc(-c3ccccc3)c(-c3ccccc3)cc2C1)=NOC[C@@H](O)[C@H]1O[C@@H]2OC(C)(C)O[C@H]2[C@@H]1O,-[8.59 µM],-[8.59 µM]
CC1=CC(=O)c2ccccc2C1=O,?,10µM!
COC(=O)c1cc(CNC(=O)c2ccccn2)cc(NC(=O)c2ccccc2OC)c1,-,-
CN(C)CC[C@@H](c1ccccc1)c1ccccn1,-,-
COc1cc(=O)n2c(c1C(=O)N(C)Cc1nonc1C)CCN(Cc1c(F)cccc1F)CC2,11µM,-
N#CC(C#N)=Cc1ccc([N+](=O)[O-])c(O)c1,?,16µM!
COc1cc2c3cc1Oc1c(OC)c(OC)cc4c1[C@@H](Cc1ccc(O)c(c1)Oc1ccc(cc1)C[C@@H]3N(C)CC2)N(C)CC4,11.2µM,2.82µM
CC(C)C[C@@H]1COc2cccc(NN3CCN(C)CC3)c2S(=O)(=O)N1,-,-
C[C@@H]1[C@H](O)[C@@H](C)/C=C/C=C\C=C\C=C\C=C\C=C\C=C\[C@H](O[C@@H]2O[C@H](C)[C@@H](O)[C@H](N)[C@@H]2O)C[C@@H]2O[C@](O)(C[C@@H](O)C[C@@H](O)[C@H](O)CC[C@@H](O)C[C@@H](O)CC(=O)O[C@H]1C)C[C@H](O)[C@H]2C(=O)O (stereo in doubt),-,-
CCOC(=O)[C@]12C[C@]3(OC)CCN(C(=O)N[C@@H]1c1ccccc1)[C@@H]32,?,-[8.59 µM]
C[C@H](N)[C@H](O)c1cccc(O)c1,-,-
CCCCCCCc1cc2ccccc2c2c(C(=O)OC)c(-c3ccccc3)c(C(=O)OC)n12,-[8.59 µM],?
CN(C)CCC(c1ccc(Br)cc1)c1ccccn1 (centres undefined),-,10µM
Cc1c(C(=O)N(C)C2CCCCC2)sc2nc3ccc(N)cc3n12,?,22µM
O=C(Nc1ccc(Cl)c(Cl)c1)C1CC1,-,-
O=C(O)[C@@H](O)[C@H](O)[C@H](O)[C@@H](O)C(=O)O,-,-
C=CCOC(=O)C(C(C)=O)[C@@H](NC(=O)OC)c1ccco1 (some centres undefined),-[8.59 µM],-[8.59 µM]
CCN1C(=O)NC(CCc2ccccc2)C(C(C)=O)=C1C (centres undefined),-[8.59 µM],-[8.59 µM]
CCN1C(=O)[C@@H]2[C@H]3[C@H](O)[C@H](O)CC(=NO[C@@H]4O[C@H](COC(C)=O)[C@@H](OC(C)=O)[C@H](OC(C)=O)[C@@H]4OC(C)=O)[C@@H]3CC[C@H]2C1=O,-[8.59 µM],-[8.59 µM]
COc1ccc([C@]23Cc4ccccc4[C@H](O2)c2c(cc(-c4ccccc4)oc2=O)O3)cc1,-[8.59 µM],-[8.59 µM]
Cn1ccc2c(-c3ccccc3Cl)cc3c(c21)C1CCC3C1 (centres undefined),-,-
SMILES,Lassa entry,Marburg entry
COCCN1C(=O)CC[C@@]23C1=NC(C(=O)OC)=C(C(=O)OC)[C@@H]2N(CC=C(C)C)c1ccccc13,-[8.59 µM],-[8.59 µM]
COCC1=C(C(=O)OC)C(c2ccccc2)N(C(C)=O)C(=O)N1 (centres undefined),-[8.59 µM],-[8.59 µM]
Fc1ccc(Nc2nccc(-c3c(-c4ccc(C(F)(F)F)cc4)nn4ncccc34)n2)cc1F,-,-
S=c1nc[nH]c2nc[nH]c12,14µM,13µM
CC(CC(c1ccccc1)c1ccccc1)NC(C)(C)C (centres undefined),?,13µM
C[C@@H]1C[C@@H]([C@H](O)CC2CC(=O)NC(=O)C2)C(=O)[C@@H](C)C1,2.8µM,3.2µM
CC(C)[C@@H](OCc1ccccc1)[C@H](C)C=NOC[C@@H](O)[C@H]1O[C@@H]2OC(C)(C)O[C@H]2[C@@H]1O,-[8.59 µM],-[8.59 µM]
C=C(C)C(=O)C=CC=Cc1ccccc1,.,-[8.59 µM]
COc1ccc(C(=O)Nc2ccccc2CCC2CCCCN2C)cc1 (centres undefined),-,?
COC1=CC(=O)C=C(OC)C1=O,10µM,7.08µM
CC(C)C[C@H]1COc2c(Cl)cccc2S(=O)(=O)N1Cc1ccc(F)cc1,-,-
O=C1CCCC2=C1[C@H]1O[C@](CCCCN3C(=O)c4ccccc4C3=O)(Cc3c1ccc1ccccc31)O2,-[8.59 µM],-[8.59 µM]
CCCCCCCCCCCCCCCC[N+](C)(C)Cc1ccccc1,?,25µM
CS(=O)(=O)CCNCc1nc(-c2ccc3ncnc(Nc4ccc(OCc5cccc(C(F)(F)F)c5)cc4)c3c2)cs1,-,-
C/C=C/c1ccc(O)c(OC)c1,-,-
N[C@@H](Cc1ccc(O)cc1)C(=O)O,-,-
CCN1C(=O)N(S(=O)(=O)c2ccc(C)cc2)C(c2ccccc2)C(C(=O)OC)=C1C (centres undefined),-[8.59 µM],-[8.59 µM]
Cc1cccc(CNc2ncnc3ccc(-c4ccccc4CN(C)C)cc23)c1,?,10µM
O[C@@H](c1cc(C(F)(F)F)nc2c(C(F)(F)F)cccc12)[C@H]1CCCCN1,28µM,10µM
COC(=O)C1=C(C)N(Cc2ccccc2)C(=NCc2ccc(OC)cc2)NC1c1ccccc1 (centres undefined),-[8.59 µM],-[8.59 µM]
CC(CCC(=O)OC[C@H]1O[C@H](C#Cc2ccccc2)C=C[C@H]1Oc1ccc(C)cc1)=NOC[C@@H](O)[C@H]1O[C@@H]2OC(C)(C)O[C@H]2[C@@H]1O,.,-[8.59 µM]
CCCCCCCCCCCCCC[N+](C)(C)Cc1ccccc1,28µM,?
COC1=CC(=O)C(C(=O)c2ccccc2)=CC1=O,-,-
CCOc1ccc2c(-c3ccnc(Nc4cccc(C(F)(F)F)c4)n3)cnn2n1,.,8.9µM
CC1(C)CC(=O)C2=C(C1)O[C@@]1(CCCCN3C(=O)c4ccccc4C3=O)Cc3cc(C#N)ccc3[C@H]2O1,-[8.59 µM],?
SMILES,Lassa entry,Marburg entry
O=C(Nc1cccc(C(=O)NC2CC2)c1)c1ccccc1,-,-
Oc1ccc(Cl)cc1Cc1ccccc1,25µM,-
COc1cc2c(cc1O)C[C@H]1c3c(cc(O)c(OC)c3-2)CCN1C,-,-
Cc1c(C(=O)NCC2(N3CCCCC3)CCCC2)cnn1-c1nccc(-c2ccccc2F)n1,-,-
CC(=O)C[C@@H](c1ccccc1)c1c(O)c2ccccc2oc1=O,-,-
N#CC(C#N)=C(N)/C(C#N)=C/c1cc(O)c(O)c(O)c1,-,-
CNc1cc(OC)c(C(=O)N[C@H]2CCN(Cc3ccccc3)[C@H]2C)cc1Cl,?,18µM
C=C1C([C@@H](O)C[C@H](C)C2O[C@@]3(CCCCO3)CC[C@H]2C)OC2CC[C@@]3(CC[C@@H](/C=C/[C@@H](C)C4CC(C)=C[C@]5(O4)O[C@H](C[C@@](C)(O)C(=O)O)CCC5O)O3)OC2[C@@H]1O (some centres undefined),1.12µM,?
COC(=O)[C@@H]1CC[C@H](C)[C@@H](c2ccc(C)cc2)N1C(=O)c1ccc(C=NO[C@@H](C)c2cc(-c3c(C)cc(C)cc3C)no2)cc1,-[8.59 µM],-[8.59 µM]
O=C(c1ccc(N2CCC(NCCCn3ncc4ccccc43)CC2)cc1)N1CCOCC1,-,?
Oc1cc[c]([Hg][Cl])cc1,4.5µM,3.5µM
CCOC(=O)C1=CN(CCCc2cn(Cc3ccccc3)nn2)C(=O)NC1c1ccccc1 (centres undefined),-[8.59 µM],-[8.59 µM]
